According to paper PMC4552634, “A New Set of Chemical Starting Points with Plasmodium falciparum Transmission-Blocking Potential for Antimalarial Drug Discovery” (PLoS ONE, 2015):
In all, about 13,000 compounds went through this assay and about 3,200 (25%) showed an effect of 50% or more. The list shows a part of the results.

The compounds below were run on P. falciparum stage V gametocytes. Conditions: 48 h, 5 µM; inhibitor.
Set-up: BacTiter-Glo ATP luminescence viability of purified stage V gametocytes in 384-well plates, per cent inhibition versus DMSO
For COC(=O)c1ccc(CCC(C)NCC(O)c2cccc(C(F)(F)F)c2)cc1 (centres unmarked) [TCMDC-131440], the “% Inhibition” value was 17.3%. OC(CNc1ccnc(Nc2cccc(Cl)c2)n1)c1ccc(C(F)(F)F)cc1 (stereo not drawn) [TCMDC-136596] was tested, and the “% Inhibition” value was -49.28%. With COc1ccc(NC(=O)/C=C/c2ccccc2Cl)cc1OCCN1CCC(O)(c2ccc(Cl)c(C(F)(F)F)c2)CC1 [TCMDC-140918] the “% Inhibition” value was -10.77%. For COc1cc(/C=N/Nc2nc(Nc3ccccc3)nc(Nc3ccccc3)n2)ccc1OCc1ccccc1[N+](=O)[O-] [TCMDC-125793], the “% Inhibition” value was 59.87%. In the case of COc1cc(F)c2ncc(Cl)c([C@H](O)CN3CCC(NCc4cc5c(cn4)OCCO5)CC3)c2c1 [TCMDC-135474], the “% Inhibition” value is reported as 10.97%. COCCN(C(=O)Cc1cccs1)C(C(=O)NCc1ccc(OC)cc1)c1ccc(C(C)C)cc1 (centres unmarked) [TCMDC-125625] was tested, and the “% Inhibition” value was -2.779%. In the case of Brc1cccc(Nc2nccc(Nc3ccc(Oc4ccccc4)cc3)n2)c1 [TCMDC-138559], the “% Inhibition” value is reported as 9.5%. In the case of O=S(=O)(Nc1ccc(CCN2CCC(N3CCCCC3)CC2)cc1)c1ccccc1C(F)(F)F [TCMDC-134080], the “% Inhibition” value is reported as 79.99%. With c1ccc2c(CNCCCN3CCN(CCCNCc4c5ccccc5cc5ccccc45)CC3)c3ccccc3cc2c1 [TCMDC-137909] the “% Inhibition” value was 115.6%. In the case of CN1CCN(c2ccnc3ccc(NC(=O)c4ccc(Cl)c(Cl)c4)cc23)CC1 [TCMDC-139350], the “% Inhibition” value is reported as 4.304%. For O=C(NCCc1cccc(Cl)c1Cl)c1ccc(N2CCN(c3ccncc3)CC2)nc1 [TCMDC-134587], the “% Inhibition” value was 10.14%. For O=C(Nc1ccc(Cn2nc(Cl)c(N3CCCNCC3)cc2=O)cc1)c1ccc(-c2ccccc2)cc1 [TCMDC-141693], the “% Inhibition” value was 29.71%. With C=CCOc1cc(Cc2cnc(N)nc2N)cc(OC)c1OC [TCMDC-138042] the “% Inhibition” value was -3.964%. In the case of COc1ccc2c(c1)nc(CN=C(N)N)n2Cc1ccc(Cl)cc1 [TCMDC-142042], the “% Inhibition” value is reported as 28.73%. With Cc1cccc2[nH]c(-c3cccc(-c4cccc(NC(=O)c5cnccc5C(F)(F)F)c4)c3)nc12 [TCMDC-137118] the “% Inhibition” value was 53.02%. CC(C)(C)Nc1cc(C(=O)N[C@@H](Cc2ccccc2)[C@H](O)CNC2CCOCC2)cc(N2CCCCS2(=O)=O)c1 [TCMDC-135686] was tested, and the “% Inhibition” value was 8.531%. With COc1cc2nc(NCc3nc4ccccc4[nH]3)nc(N)c2cc1OC.Cl [TCMDC-131892] the “% Inhibition” value was 36.75%. COc1cc(Cl)c(C)cc1N(Cc1ccccc1-c1ccccc1)S(=O)(=O)c1ccc(C(F)(F)F)cc1 [TCMDC-141750] was tested, and the “% Inhibition” value was -7.334%. With COc1cc(F)c2ncc(Cl)c(C(O)CN3CCC(NC(=O)c4ccc5c(c4)NC(=O)CS5)CC3)c2c1 (centres unmarked) [TCMDC-135908] the “% Inhibition” value was -70.28%. With CCCc1cc(NC2CCN(C)CC2)nc(Nc2cccc(OC)c2)n1 [TCMDC-134001] the “% Inhibition” value was 21.8%. In the case of Cc1cc(N2CCC(N(C)C)C2)nc(Nc2ccc(Cl)cc2)n1 (centres unmarked) [TCMDC-137011], the “% Inhibition” value is reported as -3.517%. In the case of CC(C)OC(=O)c1cccnc1SCC(=O)Nc1ccc(C(F)(F)F)cc1Cl [TCMDC-123575], the “% Inhibition” value is reported as -93.91%. Oc1ccc2ccccc2c1CNCCC1CCCCC1 [TCMDC-137605] was tested, and the “% Inhibition” value was -1.678%. With CC(Oc1c(C2CCN(CCCCNC(=O)c3ccc(-c4ccc(C#N)cc4)cc3)CC2)ccc2c1CCCC2)C(N)=O (centres unmarked) [TCMDC-134551] the “% Inhibition” value was 41.12%. For COc1cc2c(c(Cl)c1OC)CCN(Cc1ccccc1)CC2c1ccc(C(N)=O)cc1 (stereo not drawn) [TCMDC-132074], the “% Inhibition” value was 48.86%. With CN(C)CCCOc1ccc(CN2CCC(c3c[nH]c4ccc(NCC5CCCCC5)cc34)CC2)cc1 [TCMDC-140737] the “% Inhibition” value was 96.97%. Cc1nn(CC(O)Cn2c3ccc(Br)cc3c3cc(Br)ccc32)c(C)c1Br (centres unmarked) [TCMDC-124164] was tested, and the “% Inhibition” value was 72.64%. O=C(Nc1ccc(Br)cc1)Nc1ccc(Cn2ncc(N3CCCNCC3)c(Cl)c2=O)cc1 [TCMDC-133329] was tested, and the “% Inhibition” value was -9.301%. With Cc1cc(-c2cccc(CNC3CCN(C)CC3)c2)ccc1S(=O)(=O)NC1CCC1 [TCMDC-132380] the “% Inhibition” value was 72.06%. CC1(C)Cc2c([nH]c3ccccc23)C(CCCCCCCCC2=NC(C)(C)Cc3c2[nH]c2ccccc32)=N1 [TCMDC-137565] was tested, and the “% Inhibition” value was 110.1%. CC1CN(c2cnn(C/C=C/c3ccc(NC(=O)c4ccc([N+](=O)[O-])cc4)cc3)c(=O)c2Cl)CC(C)N1 (centres unmarked) [TCMDC-132467] was tested, and the “% Inhibition” value was 91.62%. For COc1cccc(CC(=O)NC2CCN(c3ccnc4cc(Cl)ccc34)C2)c1 (centres unmarked) [TCMDC-133664], the “% Inhibition” value was 6.238%. With COc1cc2ncnc(Nc3ccc(OCc4ccccc4)c(C(F)(F)F)c3)c2cc1OC [TCMDC-131921] the “% Inhibition” value was 4.607%. CN1CC=C(c2c[nH]c3ccc(C(=O)c4nccs4)cc23)CC1 [TCMDC-137277] was tested, and the “% Inhibition” value was 17.28%. CC(C)(CNC(=O)[C@@H]1CCCN(Cc2ccc(Cl)cc2)C1)c1nc(-c2ccc(Cl)c(O)c2)c(-c2ccncc2)[nH]1 [TCMDC-141139] was tested, and the “% Inhibition” value was 5.708%. With COc1cc(C)nc2ccc(NC(=O)Nc3ccc([N+](=O)[O-])cc3C)cc12 [TCMDC-139395] the “% Inhibition” value was -13.54%. COc1cccc2cc(C(=O)N[C@@H](CC(C)C)C(=O)N[C@H](/C=N/N(C)C(=O)OC(C)(C)C)CC(=O)OC(C)(C)C)oc12 [TCMDC-136092] was tested, and the “% Inhibition” value was 4.382%. With NC(=O)c1ccsc1NC(=O)CNC(c1ccccc1)c1ccccc1 [TCMDC-125458] the “% Inhibition” value was 2.042%. With CC(Cc1ccc(Cl)cc1)Nc1nc(NC2CCCC2)nc(N2CCC(C#N)(c3ccccc3)CC2)n1 (centres unmarked) [TCMDC-139928] the “% Inhibition” value was -79.71%. COc1cc(CNC2Cc3ccccc3C2)ccc1Oc1ccc2nc[nH]c2c1 [TCMDC-133481] was tested, and the “% Inhibition” value was -19.03%. In the case of NC1=NC(CCc2ccccc2)N(c2ccc(Cl)cc2)C(N)=N1 (centres unmarked) [TCMDC-131290], the “% Inhibition” value is reported as 6.603%. With CNc1ccc(CNCc2cccc(-c3ccc(-c4nc5ccccc5[nH]4)cc3)c2)cc1.O=C(O)C(F)(F)F [TCMDC-132986] the “% Inhibition” value was 13.98%. With COc1ccc2c(c1)S(=O)(=O)N=C(N1CCCC1c1ccc(Cl)c(Cl)c1)N2C (centres unmarked) [TCMDC-134209] the “% Inhibition” value was 3.235%. CC(C)(C)Nc1cc(C2CC2)nc(-c2ccccn2)n1 [TCMDC-124453] was tested, and the “% Inhibition” value was 105.8%. With Cc1nc(C)c(-c2ccc(Oc3ccc(OC(F)(F)F)cc3)cc2)c(OC(=O)c2ccc(CN(C)C)cc2)c1Cl [TCMDC-137382] the “% Inhibition” value was 68.19%. With CC1CCN(Cc2ccc(NC(=O)c3cc4ccc5cccnc5c4[nH]3)cc2)CC1 [TCMDC-125282] the “% Inhibition” value was -44.42%. In the case of c1ccc(Oc2ccc(Nc3ccnc4cc(-c5csc(CNCCN6CCOCC6)n5)ccc34)cc2)cc1 [TCMDC-138407], the “% Inhibition” value is reported as 5.088%. CC[C@H](NC(=O)c1c(CC2CCN(CC(C)=O)CC2)c(-c2ccccc2)nc2ccccc12)c1ccccc1 [TCMDC-141946] was tested, and the “% Inhibition” value was 44.22%. In the case of Cc1ccc(NC(=O)c2cccc(CN3CCCN(Cc4cccc(O)c4)CC3)c2)cc1 [TCMDC-135961], the “% Inhibition” value is reported as 28.04%. With CCn1ccc2c(N3CCCS3(=O)=O)cc(C(=O)N[C@@H](Cc3ccccc3)[C@H](O)CNC(C)(C)CCCC(C)C)cc21 [TCMDC-135312] the “% Inhibition” value was 65.79%. O=C(/C=C/c1ccc(Cl)c(Cl)c1)NCCCCCN1CCC(CCNC(=O)/C=C/c2cc(C(F)(F)F)ccc2F)CC1 [TCMDC-140005] was tested, and the “% Inhibition” value was -14.45%. In the case of COc1ccc2nccc([C@@H](O)CN3CCC(NCc4nc5c(C#N)cccc5[nH]4)CC3)c2c1 [TCMDC-141116], the “% Inhibition” value is reported as -34.83%. C=C(C)CSc1nc2c(c(=O)n1Cc1ccco1)C1(CCCCC1)Cc1ccccc1-2 [TCMDC-123895] was tested, and the “% Inhibition” value was 6.726%. In the case of CN1CCN(CC2(Nc3nccc(NCCc4cn(C)c5ccccc45)n3)CCCCC2)CC1 [TCMDC-135122], the “% Inhibition” value is reported as 114.3%. With Cc1cc(NCCC(=O)NCCc2ccccc2)nc(NCCc2ccc(F)cc2)n1 [TCMDC-134782] the “% Inhibition” value was 63.79%. O=C(O)C(F)(F)F.O=C1CCCN1CCCNCc1cccc(-c2ccc(-c3nc4ccccc4[nH]3)s2)c1 [TCMDC-132749] was tested, and the “% Inhibition” value was 78.47%. CC(CN1CCN(CC(c2ccc(F)cc2)N2CCN(C)CC2)CC1)C(=O)c1ccc(O)cc1 (stereo not drawn) [TCMDC-125496] was tested, and the “% Inhibition” value was 29.96%. With N#Cc1ccc(Cn2ccc3c4c(N)nc(N)nc4ccc32)cc1 [TCMDC-137820] the “% Inhibition” value was 103.8%. In the case of Cc1cc(N(C)C)nc(Nc2ccc(NC(=O)c3ccc(F)cc3)cc2)n1 [TCMDC-124723], the “% Inhibition” value is reported as 5.364%. For CC1CN=C(c2cccc(NC(=O)Nc3cccc(C4=NCC(C)N4)c3)c2)N1 (centres unmarked) [TCMDC-137194], the “% Inhibition” value was 7.217%. In the case of CCC(C)c1ccc(NC(=O)Nc2ccc(Cn3ncc(N4CCCNCC4)c(Cl)c3=O)cc2)cc1 (centres unmarked) [TCMDC-133313], the “% Inhibition” value is reported as -21.93%. In the case of Cc1cc(C2CCN(CCCCNC(=O)c3ccc(-c4ccc(C(F)(F)F)cc4)cc3)CC2)c(C)cc1OCCOC1CCCCO1 (centres unmarked) [TCMDC-138802], the “% Inhibition” value is reported as -43.58%. In the case of Cc1cc(OCC(=O)Nc2ccc(-c3nc4ccccc4[nH]3)cc2)cc(C)c1Cl [TCMDC-125674], the “% Inhibition” value is reported as -10.97%. With CC(C)n1cc(CN2CCCC(C(=O)Nc3cccc(-c4cc5ccccc5[nH]4)c3)C2)cn1 (stereo not drawn) [TCMDC-124681] the “% Inhibition” value was -62.3%. With CC(Cc1ccc(OCc2ccccc2)cc1)NCC(O)c1cccc(Cl)c1 (centres unmarked) [TCMDC-131473] the “% Inhibition” value was 11.58%.
